Test results: PubChem BioAssay (NCI)
About 83,000 compounds went through this panel and 20% of them were active in at least one assay; those are over-represented in the sample as a whole.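 Single-dose data. Exposure time 48 hours. Values below 10 considered active.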 Values without a mark were called inactive. Activity calls are given as the source filed them.

System: NCI-H522 lung
Assay: NCI-60 one-dose screen, 48 h (100 = growth as untreated, 0 = no growth, -100 = all killed)
Conditions: 10 µM
Description: Growth inhibition of the NCI-H522 human Non-Small Cell Lung tumor cell line is measured as a screen for anti-cancer activity. Cells are grown in 96 well plates and exposed to the test compound for 48 hours. Compounds are tested at a single concentration, which is 10^-5 M for most compounds. The reported endpoint is percent growth (GI% or GIPRCNT), where numbers from 0 - 100% represent growth inhibition, and numbers from -100% - 0 represent cell death. For example, a value of 40 represents 60% growth inhibition. A value of 0 means no net growth occurred over the course of the experiment. A value of -40 indicates 40% of cells at the beginning of the experiment died by the end of the experiment. A value of -100 means all cells are dead at the end of the experiment.
NCI-60 Human Tumor Cell Lines Screen was performed using the standard one-dose NCI protocol, which is described in more detail at https://dtp.cancer.gov/discovery_development/nci-60/default.htm.
Compounds with GIPRCNT values below 10 were considered active. Activity score was based on GIPRCNT using the following formula: […]
Score is 0 for GIPRCNT values of 100 or above, 50 for GIPRCNT values of 0, and 100 for GIPRCNT values of -100.

SMILES | growth
O=C(Nc1ccc(OCC(=O)c2ccc(Cl)cc2)cc1)Nc1ccc(Cl)c(C(F)(F)F)c1 | -12.4% (active)
COc1ccc(Cn2cc(C#N)c(N)c2C(C)=O)c(OC)c1 | 104%
COc1cc(-c2nc3ccc(C)cc3[nH]2)ccc1OCc1nnc(-c2ccccc2Br)o1 | 64%
O=[N+]([O-])c1cccc(-c2nnc3c(/C=C/c4ccccc4O)nc4ccccc4n23)c1 | 55.3%
CCOC(=O)c1ccc(NC(=O)CSC(CC(=O)c2sc(Nc3ccccn3)nc2C)c2ccccc2F)cc1 (stereo not given) | -22.7% (active)
Cc1ccc(COc2ccc(NC(=O)Nc3ccc(Cl)c(C(F)(F)F)c3)cc2)cc1 | 44.9%
O=C(CSc1nc2ccccc2c(=O)n1-c1ccc(Cl)cc1)Nc1ccc(-c2nc3ccccc3[nH]2)cc1 | 15.9%
COc1ccc2[nH]cc(-c3nc(N)nnc3-c3cn(C)c4ncc(Br)cc34)c2c1 | -55.1% (active)
CCn1c(SCC(=O)Nc2ccc(-c3nc4ccccc4[nH]3)cc2)nc2ccccc2c1=O | -74.2% (active)
COc1cc2oc(-c3cccc(C(=O)Nc4ccc(Cl)cc4)c3)cc(=O)c2c(OCCNC(=O)[C@@H](N)CO)c1OC | -27.9% (active)
Fc1ccc(-c2csc(Nc3cccc(Nc4nc(-c5ccc(F)cc5)cs4)c3)n2)cc1 | 6.23% (active)
COc1ccc(Cc2nn(CC(=O)N/N=C/c3ccc([N+](=O)[O-])cc3)c(=O)c3c(C)noc23)cc1 | 76.1%
Cc1ccc(S(=O)(=O)N2CCN(S(=O)(=O)c3oc(-c4ccccc4)nc3C#N)CC2)cc1 | 64.1%
COc1cc2oc(-c3cccc(C(=O)Nc4ccc(Cl)cc4)c3)cc(=O)c2c(OCCN)c1OC | -87.1% (active)
Cn1cc(-c2cc3nc(-c4c[nH]c5ccccc45)cc(N)n3n2)c2cc(Cl)ccc21 | -72.1% (active)
COC(=O)CNC(=O)COc1c(OC)c(OC)cc2oc(-c3cccc(C(=O)Nc4ccc(Cl)cc4)c3)cc(=O)c12 | 64.9%
C#C[C@]1(O)CC[C@H]2[C@@H]3CC=C4c5sc(Nc6ccc(N(C)C)cc6)nc5CC[C@]4(C)[C@H]3CC[C@@]21C | -57.1% (active)
COc1cccc(O)c1/C=C1\SCc2cc3c(OC)cccc3[o+]c21 | 102%
COc1cc(Nc2nc(O)c(/C=C3\C=Nc4ccccc43)s2)cc(OC)c1OC | -13.6% (active)
Cc1ccc(-c2nc(C#N)c(S(=O)(=O)N3CCN(S(C)(=O)=O)CC3)o2)cc1 | -86.6% (active)

SMILES | growth
Cn1cc(-c2nnc(N)nc2-c2c[nH]c3ccc(F)cc23)c2cc(Br)cnc21 | 23.8%
COc1ccc(Cc2nn(CC(=O)N/N=C/c3ccc(Br)cc3)c(=O)c3c(C)noc23)cc1 | 29.2%
Cc1ccc2sc3c(c2c1)Oc1nc[nH]c(=O)c1C3c1cccc(F)c1 (stereo not given) | 82.8%
Cc1cc(N=C2NC(=O)/C(=C/c3cc(C(C)(C)C)c(O)c(C(C)(C)C)c3)S2)n[nH]1 | -26.1% (active)
CC(C)(C)c1cc(/C=C2\S/C(=N/c3ncn[nH]3)NC2=O)cc(C(C)(C)C)c1O | -23.9% (active)
COc1cccc(C(=O)CSc2nc(-c3ccc(OCc4ccccc4)c(OC)c3)c(C#N)c(=O)[nH]2)c1 | 78.9%
CC1(C)CC[C@]2(C(=O)O)CC[C@]3(C)C(=CCC4[C@@]5(C)C[C@@H](O)[C@@H]6OC(c7cccc(F)c7)OC[C@@]6(C)C5CC[C@]43C)C2C1 (stereo not given in full) | 8.76% (active)
COc1ccc(C2OC[C@@]3(C)C4CC[C@]5(C)C(CC=C6C7CC(C)(C)CC[C@]7(C(=O)O)CC[C@]65C)[C@@]4(C)C[C@@H](O)[C@@H]3O2)cc1 (stereo not given in full) | 57.1%
Nc1nnc(-c2c[nH]c3ncc(Br)cc23)c(-c2c[nH]c3ccc(Br)cc23)n1 | 21.9%
CCOC(=O)C1=C(N)N(c2ccc(C)cc2)C2=C(C(=O)CC(C)(C)C2)C1c1ccccc1Br (stereo not given) | 67.5%
O=C(c1ccccc1)c1ccc2nc(-c3ccccc3Br)[nH]c2c1 | -74.9% (active)
Fc1ccc(/C=C/c2nc3ccccc3n3c(-c4ccc(Cl)cc4)nnc23)cc1 | -81.7% (active)
O=C(c1ccc(F)cc1)C(c1c[nH]c2ccccc12)c1c[nH]c2ccccc12 | 50.7%
Cn1cc(-c2nc(N)nnc2-c2c[nH]c3ccccc23)c2cc(Br)cnc21 | -36.5% (active)
COc1cc(C2CC(c3ccccc3)=Nc3c(N)nc(N)nc3N2)ccc1Oc1nc(NCCO)nc(N2CCOCC2)n1 (stereo not given) | 97.7%
O=C(CN1CCN(c2ncnc3c2cnn3-c2ccccc2)CC1)Nc1ccc(Br)cc1 | -80.3% (active)
Cn1cc(-c2nnc(N)nc2-c2c[nH]c3ccccc23)c2cc(Br)cnc21 | 15.1%
Cn1cc(-c2cc(N)n3nc(-c4cn(C)c5ccccc45)cc3n2)c2cc(F)ccc21 | -66.3% (active)
Cc1cc(N=C2NC(=O)S/C2=C\c2ccc(F)cc2)n[nH]1 | -8.95% (active)
O=C1S/C(=C\c2ccc([N+](=O)[O-])cc2)C(=O)N1CCN1CCCCC1 | 99.7%
